{"source": "the supplement of paper PMC10681739", "data": [{"molecular_target": "RUNX1 (UniProt Q01196)", "sequence (Q01196 whole entry)": "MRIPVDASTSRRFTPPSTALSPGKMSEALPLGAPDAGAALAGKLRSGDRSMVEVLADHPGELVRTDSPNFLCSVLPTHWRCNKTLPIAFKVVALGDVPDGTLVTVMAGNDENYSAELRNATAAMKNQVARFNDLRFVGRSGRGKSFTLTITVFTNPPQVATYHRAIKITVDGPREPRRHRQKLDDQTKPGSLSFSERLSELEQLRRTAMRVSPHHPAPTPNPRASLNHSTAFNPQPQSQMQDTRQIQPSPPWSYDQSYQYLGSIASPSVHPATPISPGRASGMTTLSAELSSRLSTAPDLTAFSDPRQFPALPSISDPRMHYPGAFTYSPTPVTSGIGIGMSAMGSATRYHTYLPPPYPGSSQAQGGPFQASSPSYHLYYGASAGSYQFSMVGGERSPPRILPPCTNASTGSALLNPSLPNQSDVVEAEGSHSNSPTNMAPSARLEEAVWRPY", "assay": "RUNX1 binding intensity (PBM fluorescence) in presence of ETS1, normalised to RUNX1-only experiment (arbitrary fluorescence units); higher = stronger binding", "details": "RUNX1 concentration 2 nM; ETS1 concentration 25 nM", "description": "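Cooperative gcPBM on 36-bp genomic probes with neighbouring ETS1 and RUNX1 sites. Recombinant human RUNX1 (2 nM) was incubated alone or with ETS1 (25 nM) and detected with anti-RUNX1 antibody plus Alexa488 secondary. Values are medians over 4 replicate spots; the RUNX1+ETS1 data were normalised to the RUNX1-only data. The probes sit in constant array flanks that are not printed.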", "values": [{"sequence": "TTACGTTAAGGAGGAAACTCTGTGGTTAAACTGTAG", "RUNX1 binding intensity": 1810}, {"sequence": "CCGTGGAAGGAAACGCTGCCAACCGCAACAGAAATG", "RUNX1 binding intensity": 3550}, {"sequence": "CCATGCACAACAGGATGTGGTTAGACAGTCAAAATT", "RUNX1 binding intensity": 11900}, {"sequence": "ATTTCGCTGAAAACAGGAAACCACGAAGCCCAGATG", "RUNX1 binding intensity": 1250}, {"sequence": "GAGTTCCGCCTCGCCGTTTGTCCCTTGCGGTACCCG", "RUNX1 binding intensity": 2030}, {"sequence": "GCGCCCTCCAGGAAACGCCGCGGTTTACTGTCTGCC", "RUNX1 binding intensity": 1910}, {"sequence": "CTCACAGAGCAAGTAGGATGTGGTTTCCAGGGGCTG", "RUNX1 binding intensity": 1180}, {"sequence": "TAGCCACTAACCGGAAACGTTAAACCACAGCTCCGT", "RUNX1 binding intensity": 7440}, {"sequence": "GTTGAGTTCCGGGGGAGGTTGAGTTCCTGCGGTCAA", "RUNX1 binding intensity": 2450}, {"sequence": "CACCCGAACGGAAACACCTGCGGCTGAGGGGAGGGG", "RUNX1 binding intensity": 938}, {"sequence": "GGACGCTTCCGGTGGAAGGGAGCTGTTGCGGGGCTT", "RUNX1 binding intensity": 1950}, {"sequence": "ATAGTCTCTTCCTGTGTTGCAAACCACAGGTCCACC", "RUNX1 binding intensity": 2300}, {"sequence": "TCAATGACAGGAAGTTTTTAAACCACATACGGCTAA", "RUNX1 binding intensity": 1810}, {"sequence": "ACACTGAGCTGAACGGAAATGTGGTTCTCACCTCAT", "RUNX1 binding intensity": 1140}, {"sequence": "AAGAAAAAGGGAGGATGTGGTTTAGCAAAAGCACTG", "RUNX1 binding intensity": 2230}, {"sequence": "GACTTTTACGGAAATAGCAGTCCAAAACCGCGTCTA", "RUNX1 binding intensity": 1170}, {"sequence": "TGGGGACCACTGTCAGGATGTGGTCACTGGAGTCAC", "RUNX1 binding intensity": 1540}, {"sequence": "GCTCTTCACTTCCTGTGGCTCCCGCAGCGGCCGCCG", "RUNX1 binding intensity": 2460}, {"sequence": "GAAAAATGAAGTTTCCGCAGTAACCACAACACAGCC", "RUNX1 binding intensity": 2620}, {"sequence": "TGTGTATGAGAACGGATATAGGTGGTTTTATAAGGA", "RUNX1 binding intensity": 941}, {"sequence": "TGAAGTACTAGTCAAGGATGTGGTTTTACATAGCAG", "RUNX1 binding intensity": 1340}, {"sequence": "TGTCCGCACCCCACTTCCGCCCCGCAGAGGGCAACG", "RUNX1 binding intensity": 3130}, {"sequence": "AGCTAGGACAGGATGTGAAAACCACACTGACAAAGT", "RUNX1 binding intensity": 3510}, {"sequence": "GAGGGGAGGATGTCTGAGCTTTTAATTGTGGTTTCA", "RUNX1 binding intensity": 943}, {"sequence": "CGGCAGGCAAGCAGGAAACCGCGAGTGGAGAAAGGG", "RUNX1 binding intensity": 1860}, {"sequence": "AGGGCATTTCCTTTGGGGCTGGTGGTCACGGACAAC", "RUNX1 binding intensity": 1430}, {"sequence": "ACAGCTCACACAGGAAATACAAACCTCAAAAAGCAA", "RUNX1 binding intensity": 1670}, {"sequence": "CCCACTGCGCCAGGATGTGGTCAGGTCGGTGACGTT", "RUNX1 binding intensity": 3410}, {"sequence": "TTTATCATGAATGCAGGATGTGGGCAGACTCACAGC", "RUNX1 binding intensity": 1280}, {"sequence": "GTGGGGCAGGATGTGCTTGCCTGGCTGCGGTTGGAC", "RUNX1 binding intensity": 2230}, {"sequence": "GAAGGAAGTGGAGACAGTAAGGGGAAACCACAAACC", "RUNX1 binding intensity": 1190}, {"sequence": "TTCAACAAGGTTTTCCTGTGGTTACCCCATGCTTTG", "RUNX1 binding intensity": 1680}, {"sequence": "CAGTGAACAGTTTCCTGTTCCTGTGGTTTTGACTTT", "RUNX1 binding intensity": 3980}, {"sequence": "TCAAGTTTGGTAACAGGATGTGGTAGGAGGAACACA", "RUNX1 binding intensity": 1730}, {"sequence": "CCTTGCAGCAACGGATGTGGGTTTTTTTTTTTCTTT", "RUNX1 binding intensity": 10500}, {"sequence": "TCATGCTGCTTCCTGCCCAACCCGCAGTTCCGATAA", "RUNX1 binding intensity": 2350}, {"sequence": "AAACCAGAGGAAGTGGATTCCAACCACAAACCTCAC", "RUNX1 binding intensity": 2100}, {"sequence": "CCCTTCCGCGTGGGTTGCACCTGCTAACCACAGAGC", "RUNX1 binding intensity": 1600}, {"sequence": "ACACAGGAAGGACGCACGCTCCCGCCCCAACCACAT", "RUNX1 binding intensity": 1060}, {"sequence": "AACATCCTGTGTAAAGAGAATTGAATGTGGTTTTCT", "RUNX1 binding intensity": 2600}]}]}
